Screens from PubChem.
The list is not random: actives were taken first. Their share in the collection is about 11%.
HTT cytoprotect: Huntington cell model cytoprotection by ATP luminescence; PC12 HTT-Q103 induced, cytoprotection, ATP luminescence, 40 h; Potency, µM (series often up to 56.4 µM), for the others: cytoprotection (ATP increase), most hits filed as activators; 230,000 compounds, 0.14% hits; AID 1471; active = well fitted curve in the direction sought with a large enough effect; inconclusive = small, poorly fitted or top-dose-only effect, or another doubt; inactive = no such curve, though single readings can be large; an effect the other way counts as inactive or inconclusive; note: potency is the fitted concentration of half-maximal effect; % of control where 0% means no effect; nearly all actives have a fitted effect of over 45% in size
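Compounds added alongside 100 nM tebufenozide, which induces toxic Q103 huntingtin exon 1-GFP in stable PC12 cells; surviving cells quantified by luminescent ATP measurement. Medium: phenol red-free DMEM, 5% equine and 5% calf serum.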
GoLoco inh red: inhibitors of human Gai1-RGS12 GoLoco interaction (red fluorophore). P63096. Gai1:RGS12 GoLoco peptide FP, rhodamine, 10 min. Potency, µM (highest dose often 61.6 µM), inactives show at the highest dose activity, negative = inhibition, actives largely listed as inhibitors. 230,000 compounds, 0.44% hits. AID 880; active = well fitted inhibition curve with a large enough effect, not every such curve was filed as active; inactive = no such curve, though single readings can be large or run the other way; note: potency is the fitted concentration of half-maximal effect; % is set by controls: 0 for no effect and ±100 for the full control effect; nearly all actives have a fitted effect of over 30% in size
Target sequence (P63096 whole entry, looked up): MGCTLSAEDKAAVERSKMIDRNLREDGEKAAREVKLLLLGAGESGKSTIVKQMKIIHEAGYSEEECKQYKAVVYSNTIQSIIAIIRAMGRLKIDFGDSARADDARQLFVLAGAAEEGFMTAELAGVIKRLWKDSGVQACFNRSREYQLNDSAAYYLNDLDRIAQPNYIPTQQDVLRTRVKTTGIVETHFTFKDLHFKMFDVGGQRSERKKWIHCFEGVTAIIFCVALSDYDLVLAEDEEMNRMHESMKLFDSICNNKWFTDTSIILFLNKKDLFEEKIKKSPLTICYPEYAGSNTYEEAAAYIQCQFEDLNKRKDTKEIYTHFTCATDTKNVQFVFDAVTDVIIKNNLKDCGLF
HttQ103 aggreg: inhibitors of mutant huntingtin aggregate formation in PC12 cells; PC12 HttQ103-GFP aggregates, Acumen cytometry, 40 h; Potency, µM (titrated, usually from 46.1 µM), for inactives: top-dose activity change, negative = inhibition, hits mostly inhibitors; 220,000 compounds, 1.1% hits; active = well fitted curve in the direction sought with a large enough effect; inconclusive = small, poorly fitted or top-dose-only effect, or another doubt; inactive = no such curve, though single readings can be large; an effect the other way counts as inactive or inconclusive; note: potency is the fitted concentration of half-maximal effect; % is set by controls: 0 for no effect and ±100 for the full control effect; nearly all actives have a fitted effect of over 60% in size
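PC12/HTTQ103-GFP, ecdysone-inducible; teb 100 nM; cpd qHTS titration; GFP aggregates read on laser cytometer, Ex 488/Em 500-530 nm.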
ALDH1A1 inh: ALDH1A1 (human) enzyme inhibition | P00352 | Purified ALDH1A1, NADH fluorescence, propionaldehyde substrate | Potency, µM (series often up to 75.3 µM), for the others: at the top dose activity, negative = inhibition, most hits filed as inhibitors | 220,000 compounds, 7.3% hits | AID 1030;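 note: potency is the fitted concentration of half-maximal effect; plate controls were no enzyme wells and a reference inhibitor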
HPGD inh: blocks human HPGD enzyme activity; P15428; purified HPGD, NADH fluorescence kinetic, PGE2 substrate; Potency, µM, inactives show at the top dose activity change, negative = inhibition, most hits filed as inhibitors; 150,000 compounds, 4.3% hits; note: potency is the fitted concentration of half-maximal effect; % is set by controls: 0 for no effect and ±100 for the full control effect
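20 nM HPGD preincubated 15 min at room temperature with compound in 50 mM Tris-HCl pH 8, 0.01% Tween 20. Started with 1 mM NAD+ and 30 uM prostaglandin E2; NADH fluorescence (360/450 nm) read 5 times over 30-s intervals, last minus first.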
PNC assembly inh: inhibitors of perinucleolar compartment assembly. PC3M PTB-GFP, PNC prevalence imaging, 16 h; active compounds read low. activity change (PNC), negative = inhibition, % at 10 µM. 140,000 compounds, 3.1% hits;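 active = readout at or below -70, meaning at least 70% loss of cells showing the perinucleolar compartment, a nuclear body marking cancer cells; inconclusive = readout between -30 and a set limit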;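 note: plate controls were DMSO wells for no effect and camptothecin positive control wells for full effect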
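Read-out is percentage of cells bearing a perinucleolar compartment, from automated 20x imaging of fixed, Hoechst-stained PC3M PTB-GFP cells. Cells were seeded 4 h, then exposed 16 h to compound (23 nl of library stock) in duplicate plates.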
Numbers without * were called inactive; ? = inconclusive; . = no result given; [ ] = remark or other dose. Unless noted, calls come from the whole dose curve; as a rule, active = well fitted inhibition curve with a large enough effect (not every such curve was filed as active); inconclusive = small, poorly fitted or top-dose-only effect, or another doubt; inactive = no such curve, though single readings can be large or run the other way.

SMILES | HTT cytoprotect | GoLoco inh red | HttQ103 aggreg | ALDH1A1 inh | HPGD inh | PNC assembly inh
COc1ccc(CCNC(=O)c2cc(C(C)C)on2)cc1OC | -2% | 0% | -7% | -1% | -6% | 17
CC(C)(C)SCCNS(=O)(=O)c1ccc2ccccc2c1 | 33% | 0% | 4%[9.22 µM] | 15µM* | -21% | 14
COc1cc2c(cc1OC)-c1n[nH]c(=S)n1C(C)(C)C2 | -40% | 2% | 1% | ? | . | .
S=c1[nH]nc(CCSCc2ccccc2)n1-c1ccccc1 | -27% | 11% | 21% | 35µM* | . | .
COc1ccccc1N(CC(=O)N/N=C/c1ccc(OCC(=O)NCc2ccco2)cc1)S(=O)(=O)c1ccc(C)cc1 | 9% | 3% | 19%[9.22 µM] | -10% | 16µM* | 30
Cc1ccc(C(=O)c2cc(C)sc2NC(=O)CN2CCN(C(=O)c3ccco3)CC2)cc1 | 19%[10 µM] | . | ? | 25µM* | . | -22
CN1CC(=O)N(CC(=O)Nc2ccc3c(c2)CCC3)C1=O | -6% | 4% | 6% | 11% | . | .
Nc1[nH][nH]c(=O)c1N=Nc1cccc(Cl)c1 | 24%[10 µM] | 10% | 17%[9.22 µM] | 4% | . | .
O=CC(O)C(O)C(O)C(O)CO (configuration not stated) | -1% | 6% | . | -4% | 0% | .
CCN1C(=O)C(CC(=O)Nc2ccc(F)cc2)N(CCc2ccc(OC)cc2)C1=S (configuration not stated) | -16%[10 µM] | 11% | 3%[9.22 µM] | 10µM* | . | .
CN(C)c1ccc(C(c2nnnn2C2CCCCC2)N2CCN(C(=O)c3ccco3)CC2)cc1 (configuration not stated) | 6%[10 µM] | . | . | . | . | .
COc1ccccc1CNc1nc(-c2ccccc2CN(C)C)nc2ccccc12 | -93% | -1% | . | -2% | -5% | .
CCSc1oc(-c2ccco2)nc1S(=O)(=O)c1ccccc1 | -7%[10 µM] | 10% | -1% | ? | -21% | 3
C[C@]12CCC(=O)C=C1CCC1C2C(O)C[C@]2(C)C1CC[C@]2(O)C(=O)CO (some centres not stated) | -73% | 2% | . | 10% | -1% | .
ClCc1csc(-c2ccc(Cl)cc2)n1 | . | 2% | -3% | -9% | -5% | -113*
COc1ccc(C(=O)NCC(=O)OCC(=O)Nc2ccc(C)c(S(=O)(=O)N(C)C)c2)cc1OC | -10%[10 µM] | -4% | -14%[9.22 µM] | . | . | .
NNC(=O)c1ccc(-c2ccccc2F)cc1 | 15%[10 µM] | 4% | 9%[9.22 µM] | 1.1µM* | . | .
CCOC(=O)C(C(=O)NCCCN1CCOCC1)C1CCCCC1 (configuration not stated) | 19%[10 µM] | -4% | -8% | 1% | -8% | -100*
CCC(C)NC(=O)c1ccc(-n2c(=S)[nH]c3ccccc3c2=O)cc1 (configuration not stated) | . | 3% | 24% | -5% | . | .
CCn1c(C)nc2cc(C(=O)NNC(=S)Nc3ccccc3Cl)ccc21 | -3%[10 µM] | 21% | 4% | 32µM* | -25% | -7
O=C(c1ccc(-c2nnc(Nc3ccccc3)c3ccccc23)cc1)N1C[C@H]2C[C@H](C1)c1cccc(=O)n1C2 | -23% | 9% | 11% | 13% | 32µM* | 22
Cc1nn(Cc2ccc(Cl)cc2)c(C)c1NC(=O)c1ccc([N+](=O)[O-])cc1 | 10%[10 µM] | . | ? | 4% | . | -84*
Cc1cc(/C=C2\NC(=S)NC2=O)c(C)n1-c1cccnc1 | -33%[10 µM] | 2% | -21%[9.22 µM] | 23% | . | .
COc1ccc(OC[C@@H](CO)OC)cc1 | 18%[10 µM] | . | . | 14%[13.5 µM] | . | .
O=C(O)CC(c1cccc([N+](=O)[O-])c1)N1Cc2ccccc2C1=O (configuration not stated) | 1%[10 µM] | -6% | 7%[9.22 µM] | 0% | . | .
Cc1nn(-c2ccccc2)c(N)c1N=Nc1ccc(Cl)cc1 | -87%[10 µM] | 3% | 3.5µM* | -1% | -19% | -93*
COc1ccc(-c2c3c(=O)n(C)c(=O)n(C)c3cn2-c2ccccc2)cc1 | -14%[10 µM] | -5% | ? | ? | -12% | -91*
Cc1cc(C)nc(NC(=O)c2cc([N+](=O)[O-])cc([N+](=O)[O-])c2)n1 | . | 2% | -15% | ? | -3% | -113*
